Hits are enriched below; roughly 2.9% of the tested compounds scored in any of these assays.
Mtb BioA inh – M. tuberculosis BioA enzyme inhibitors, primary screen, biochemical, plate reader, single point, HTS; purified M. tuberculosis BioA enzyme; inhibition, % at 9.99 µM; 360,000 tested, 0.096% active; 7,8-diaminopelargonic acid synthase BioA (Mycobacterium tuberculosis); in the data active = inhibition above about 40%
GDH-TPI counter – GDH-TPI coupling enzyme inhibitors, primary screen, artefact control for M. tuberculosis FBA inhibitor project, biochemical, absorbance, full deck; inhibition, % at 4.8 µM; 360,000 tested, 1.2% active; GDH-TPI coupled enzyme counterscreen, NADH absorbance; AID 588335, 2011; in the data active = inhibition above about 30%;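 also: 0% = DMSO wells and 100% = wells lacking the enzyme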
Mtb hypoxia inh – PubChem AID 1159583. M. tuberculosis hypoxia-regulated fluorescent reporter, fluorescence. 300,000 tested, 0.1% active. fluorescence inhibition, % (test concentration not listed); in the data active = fluorescence inhibition mostly above about 23%, no sharp cut-off; inactive = mostly below about 17%
FBA Mtb inh – Mtb FBA enzyme inhibitors, primary screen, biochemical, fluorescence, strain H37Rv; Fructose-bisphosphate aldolase (Mycobacterium tuberculosis (strain ATCC 25618 / H37Rv)), …; purified M. tuberculosis FBA, fluorescence read-out; inhibition, % at 1 µM; 360,000 tested, 2.3% active; in the data active = inhibition above about 27%;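 also: 0% = vehicle and 100% = reference inhibitor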
Target sequence (P9WQA3 whole entry, looked up): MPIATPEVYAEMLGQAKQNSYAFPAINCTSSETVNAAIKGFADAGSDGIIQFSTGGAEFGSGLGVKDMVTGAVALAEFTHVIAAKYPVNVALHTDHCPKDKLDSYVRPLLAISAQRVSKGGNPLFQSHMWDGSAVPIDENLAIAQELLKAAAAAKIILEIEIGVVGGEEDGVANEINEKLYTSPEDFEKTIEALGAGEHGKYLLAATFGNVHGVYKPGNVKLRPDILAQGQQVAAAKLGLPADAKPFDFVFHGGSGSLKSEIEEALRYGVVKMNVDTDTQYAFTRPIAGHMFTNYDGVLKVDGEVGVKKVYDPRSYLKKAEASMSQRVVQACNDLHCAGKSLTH
FadD28 FP inh – inhibitors of FadD28 bisubstrate probe binding, primary screen, biochemical, fluorescence polarization, single point. 360,000 tested, 0.22% active. Mycobacterium tuberculosis FadD28 fatty-acid-AMP ligase. inhibition, % at 12.5 µM. AID 588549, 2011; in the data active = inhibition above about 8.5%, passing the limit was not always enough
The depositor's hits bear a star; ? = inconclusive; / = not tested or not shown; + = active, no number.

SMILES | Mtb BioA inh | GDH-TPI counter | Mtb hypoxia inh | FBA Mtb inh | FadD28 FP inh
COc1ccccc1-c1cc2nc(C)cc(C)n2n1 | -1.4 | 9.6 | 8.6 | 8.5 | -3.8
COc1ccccc1CNCc1ccc(OC)c2ccccc12 | / | -5.6 | 2.0 | 1.9 | -3.7
Cc1cc(O)c2c(c1)C(=O)C13C(=C2O)C(=O)[C@H]2[C@@H](O)[C@@H]1[C@H]1[C@H](O)[C@@H]3C(=O)C3=C(O)c4c(O)cc(C)cc4C(=O)C312 (stereo not given in full) | -0.4 | 38.2* | / | -17.8 | -1.0
CCOc1cccc(/C=C2/NC(=O)N(CC(=O)Nc3cccc(C)c3)C2=O)c1O | -3.9 | 25.5 | -6.5 | -2.2 | -0.7
CCOc1ccc(C(=O)N/N=C/c2ccc(-c3ccc(S(=O)(=O)Nc4ncccn4)cc3)o2)cc1 | / | 35.3* | / | 25.7 | -8.8
Cc1noc(/C=C/N(C)C)c1S(=O)(=O)N1CCCC(C(=O)NC(C)c2ccccc2)C1 (stereo not given) | -1.1 | 37.2* | 3.1 | 0.4 | -2.3
O=c1cc(-c2ccccc2)nc2c(-c3ccccc3)c(C(F)(F)F)[nH]n12 | 6.3 | 10.0 | 9.6 | + | ?
COc1ccc(/C(O)=C/C(=O)C(=O)Nc2c(C)n(C)n(-c3ccccc3)c2=O)cc1 | -1.8 | 34.0* | / | -1.5 | -0.1
CCOC(=O)N1CCC(NC(=O)c2ccc3c(c2)N(Cc2ccc(C)cc2)CCS3)CC1 | -2.1 | -2.9 | -0.1 | 18.8 | -1.1
C(=N\Nc1nc2ccccc2[nH]1)/c1ccc2ncccc2c1 | 0.0 | 33.0* | / | 2.1 | -1.6
C[C@@H](NC(=O)C[C@H]1CC[C@@H](NC(=O)CN2CCOCC2)[C@@H](CO)O1)c1ccccc1 | -3.1 | / | / | / | /
O=C(/C=C/c1ccccc1)NC(=S)NNC(=O)c1cccnc1 | 11.3 | 15.1 | 0.1 | 1.9 | 0.0
CC(C)CC(c1nc2ccccc2[nH]1)n1c(-c2ccccc2Br)nc2ccccc21 (stereo not given) | 0.8 | / | / | -0.5 | -2.0
COc1ccc(-c2ccc(C#N)c(SCC(=O)OCc3ccccc3)n2)cc1OC | -1.0 | 22.5 | 5.7 | + | -3.8
COc1cc(NC(=O)CCl)ccc(=O)c1 | 0.6 | 42.5* | / | 3.0 | -2.0
Cc1cc(OCC(=O)C(C)(C)C)c2c(C)c(C)c(=O)oc2c1 | 1.3 | 5.1 | -0.5 | 48.6* | -1.9
Cc1ccc(Nc2nc(N)c(C#N)c(CC#N)c2C#N)cc1 | / | 37.8* | -3.9 | -1.8 | -0.6
Nc1nnc(CC(=O)N/N=C\c2ccc(-c3cccc(Cl)c3)o2)s1 | 2.6 | 33.1* | / | -2.6 | -11.0
CCOC(=O)C(=CNc1ccc(C#N)cc1)C(=O)OCC | / | 23.2 | / | -2.9 | 0.3
COc1ccc(/C=C(\C#N)C(=O)NCC(c2ccc(F)cc2)N2CCOCC2)cc1 (stereo not given) | -1.1 | 43.0* | 6.2 | -1.2 | -1.1
COc1ccc(COC[C@]23NC(=O)N[C@H](c4ccccc4O2)[C@H]3CO)cc1 | 0.1 | / | / | / | /
CCOC(=O)c1c(-c2ccc(OC)cc2)cn2ccccc12 | / | 3.5 | 17.6 | 26.1 | -1.7
Cc1ccc(/C=N/Nc2cn[nH]c(=O)n2)o1 | / | 32.6* | / | -2.7 | -3.8
Cc1c(OCC(=O)NCc2ccncc2)ccc2c3c(c(=O)oc12)CCCC3 | 1.1 | 3.0 | 3.7 | 9.2 | -0.3
COc1ccc(C=NNC(=S)Nc2cc(S(=O)(=O)N3CCOCC3)ccc2N2CCOCC2)cc1O | / | / | 1.0 | / | /
SMILES | Mtb BioA inh | GDH-TPI counter | Mtb hypoxia inh | FBA Mtb inh | FadD28 FP inh
Clc1nc2sccn2c1/C=N/n1cnc2ccccc21 | -0.1 | 46.9* | / | -0.4 | -3.1
COc1ccccc1-c1coc2c(CN3CCN(CCO)CC3)c(O)ccc2c1=O | -0.7 | 16.4 | / | 151.9* | -1.8
COc1ccc(NS(=O)(=O)c2cccc(C(=O)NN=Cc3ccc(OC)cc3OC)c2)cc1 | -0.8 | 28.9 | 15.0 | -1.7 | -5.1
C[C@@H]1CN([C@@H](C)CO)C(=O)Cc2cc(NS(=O)(=O)c3ccc(Cl)cc3)ccc2O[C@@H]1CN(C)S(=O)(=O)c1ccc(Cl)cc1 | 2.4 | / | / | / | /
Cc1cc(=O)oc2cc(OCC(=O)N(C)C3CCS(=O)(=O)C3)c(Cl)cc12 (stereo not given) | 0.6 | 6.0 | 6.7 | 14.5 | -2.0
Cc1c(CC(=O)NCC(=O)NCC(=O)N[C@@H](Cc2ccccc2)C(=O)O)c(=O)oc2c(C)c(O)ccc12 | -0.8 | 11.8 | / | + | 1.1
C[C@H](CO)N1C[C@H](C)[C@@H](CN(C)C(=O)Nc2ccc(F)cc2)Oc2ccc(NC(=O)NC3CCCCC3)cc2CC1=O | 3.3 | / | / | / | /
N#Cc1ncc(N=Cc2ccc(N(CCCl)CCCl)cc2)s1 | -2.0 | 52.2* | 15.9 | -1.4 | -4.7
Cn1cccc1/C=N/NC(=O)c1cc(-c2cccs2)nc2ccccc12 | / | 31.5* | / | 18.8 | -1.9

Source: PubChem BioAssay
